From the supplement of paper PMC8728848
The full list was thinned out, with the strongest signals kept by preference.

Each substance was assayed on Gal(a1-2)Gal (assay: glycan array binding signal (z-score within array); higher = stronger binding). Settings: glycan notation: IUPAC condensed, linker removed.
How it was run: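 Negative Z-scores can be read as non-binding. The Z-score is calculated within each array and then averaged across arrays of one protein sequence at different concentrations or buffers and across linkers. Arrays, 3228 in all, were curated from the Consortium for Functional Glycomics database and kept only where the protein sequence was available.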

Chain of Regenerating Gene IV (Homo sapiens), Q9BYZ8 (Q9BYZ8 whole entry, looked up): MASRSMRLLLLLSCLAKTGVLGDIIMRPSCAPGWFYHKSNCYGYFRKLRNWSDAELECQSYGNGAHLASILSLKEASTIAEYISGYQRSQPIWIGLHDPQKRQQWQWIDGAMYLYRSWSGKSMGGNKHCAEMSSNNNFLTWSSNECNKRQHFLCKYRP
Chain of Aggrecan (Rattus norvegicus), NP_071526 (chain, as listed by the source): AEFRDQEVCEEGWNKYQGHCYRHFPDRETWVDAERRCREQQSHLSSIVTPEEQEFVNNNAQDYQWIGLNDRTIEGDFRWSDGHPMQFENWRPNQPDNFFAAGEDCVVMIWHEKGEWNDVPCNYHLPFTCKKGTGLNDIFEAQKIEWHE
Chain of CHI3L1 (Homo sapiens), P36222 (P36222 whole entry): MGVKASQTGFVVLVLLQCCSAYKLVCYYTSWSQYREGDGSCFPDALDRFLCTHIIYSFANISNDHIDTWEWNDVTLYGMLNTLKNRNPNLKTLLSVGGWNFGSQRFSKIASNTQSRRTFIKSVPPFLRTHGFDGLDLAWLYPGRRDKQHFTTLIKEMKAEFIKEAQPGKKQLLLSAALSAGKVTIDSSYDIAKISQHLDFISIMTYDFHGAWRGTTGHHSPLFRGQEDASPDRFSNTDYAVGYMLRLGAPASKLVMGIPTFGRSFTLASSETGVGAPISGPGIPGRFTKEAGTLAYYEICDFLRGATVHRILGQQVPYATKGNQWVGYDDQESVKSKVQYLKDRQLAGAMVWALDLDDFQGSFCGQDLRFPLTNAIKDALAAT

Substance | glycan array binding signal (z-score)
CHI3L1 (Homo sapiens), P36222 | -0.025
Regenerating Gene IV (Homo sapiens), Q9BYZ8 | 6.89
Aggrecan (Rattus norvegicus), NP_071526 | -0.066
